The whole screen tested about 360,000 compounds, of which about 7,500 (2.1%) were called active. Inconclusive results (about 8%) are left out. What follows is part of a selection rich in actives, with near analogues and random picks from the rest. Where a call stands in place of a potency, no number is given. Unmarked numbers belong to inactive results. Calls follow the shape of the dose curve; as a rule, active = well fitted cell-killing curve with a large enough effect; inconclusive = small, poorly fitted or top-dose-only effect, or effect the other way, or another doubt; inactive = no such curve, though single readings can be large or run the other way.
Assay: qHTS for induction of synthetic lethality in tumor cells producing 2HG: qHTS for the HT-1080-IDH1KD cell line
Conditions: HT-1080 IDH1 knockdown viability, ATP luminescence, 48 h; series mostly up to 46.1 µM
Method in brief: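 Assay cells: HT-1080 with IDH1 knockdown, 750 per well, RPMI/5% FBS. Exposure: 48 h at 37 °C following 2 h pre-incubation. Read: CellTiter-Glo luminescence; fitted concentration-response, curve class assigned.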
In the case of Cc1cc(Br)ccc1NC(=O)CCCOc1cc(=O)n(C)c2ccccc12, the Potency is reported as “inactive”.
With Oc1c(C(c2ccccn2)N2CCOCC2)ccc2cccnc12 (centres undefined) the Potency was 0.251 µM (active).
In the case of COC(=O)c1cc(NC(=O)Cc2ccccc2[N+](=O)[O-])ccc1Cl, the Potency is reported as “inactive”.
With CC(=O)Nc1ccc(SCC(=O)NC(=O)c2ccc(Cl)cc2)cc1 the Potency was “inactive”.
With Cc1ccccc1C(=O)Nc1ccc(N2CCCCCC2)cc1 the Potency was 14.6 µM (active).
With Cc1ccc(-c2nn(-c3ccccc3)cc2C(=O)Nc2cccc(S(=O)(=O)N3CCOCC3)c2)cc1 the Potency was “inactive”.
For CC1CCCCN1S(=O)(=O)c1ccc(C(=O)Nc2nnc(-c3cccs3)o2)cc1 (centres undefined), the Potency was 8.2 µM (active).
With COCC(C)NC(=O)COc1nncc2ccccc12 (centres undefined) the Potency was “inactive”.
For COc1ccc(-c2[nH][nH]c(=O)c2NC(=O)c2ccc([N+](=O)[O-])cc2)cc1, the Potency was “inactive”.
In the case of COc1ccc(Cn2c(=O)[nH]c3cc(C(=O)N4CCN(C(=O)c5ccco5)CC4)ccc3c2=O)cc1, the Potency is reported as “inactive”.
In the case of COc1ccc(OCCCC(=O)Oc2ccc(OC)cc2)cc1, the Potency is reported as “inactive”.
For CCN1CCC(O)(/C=C/c2ccc(C)cc2)C(C(=O)/C=C/c2ccc(C)cc2)C1 (centres undefined), the Potency was 11.6 µM (active).
In the case of O=C(Nc1ccccc1Cl)/C(Cl)=C(\Cl)S(=O)c1ccccc1 (centres undefined), the Potency is reported as 6.51 µM (active).
For COc1ccc([C@H]2N[C@]3(CCCN(Cc4ccco4)C3=O)[C@H]3C(=O)N(C)C(=O)[C@@H]23)cc1, the Potency was “inactive”.
With CCN(CC)CCn1c(/N=C/c2cc(Br)ccc2O)nc2ccccc21 the Potency was “inactive”.
In the case of CN(C)CCN1CCN(c2cc(-c3cccc(Cl)c3)nc3ccnn23)CC1, the Potency is reported as “inactive”.
With Cc1onc(-c2c(Cl)cccc2Cl)c1C(=O)c1c[nH]c(C(=O)NC2CC2)c1 the Potency was “inactive”.
For CCn1c(SCC(=O)N2CCCC2=O)nc2ccccc21, the Potency was “inactive”.
For CC(=O)Nc1ccc2nc(NC(=O)CS(=O)(=O)c3ccc(F)cc3)sc2c1, the Potency was “inactive”.
In the case of Cc1cccc2nc(CSc3nc4[nH]ncc4c(=O)n3-c3cccc(Cl)c3)cc(=O)n12, the Potency is reported as “inactive”.
In the case of CC(C)(C)C1CCc2c(sc3nc(SCC(N)=O)nc(N)c23)C1 (centres undefined), the Potency is reported as 32.6 µM (active).
With O=S1(=O)CC(N2CCN(Cc3ccccc3F)CC2)CN1Cc1cn(Cc2cccc(C(F)(F)F)c2)nn1 (centres undefined) the Potency was “inactive”.
For O=C(CN1CCCCCC1)N1c2ccccc2Sc2ccc(C(F)(F)F)cc21, the Potency was 11.2 µM (active).
For Cc1cccc(NC(=O)c2nc(S(=O)(=O)Cc3ccccc3)ncc2Cl)c1, the Potency was 6.51 µM (active).
For OC[C@@H]1CN(Cc2ccc(-c3ccccc3)cc2)C[C@H](n2cnc3c(NC4CCCC4)ncnc32)O1, the Potency was 20.6 µM (active).
In the case of O=C(O)C(=Cc1ccc([N+](=O)[O-])cc1)CCc1ccccc1, the Potency is reported as “inactive”.
Molecule c1csc(CN2CCN(Cc3cccs3)C2c2cccs2)c1 has an activity, negative = toxicity of -1.16% [at 9.24 µM].
With COc1ccc(-c2nnc(NC(=O)CS(=O)(=O)c3ccc(Cl)cc3)o2)c(OC)c1 the Potency was “inactive”.
With Cc1[nH]c2ccccc2c1C(=O)C(=O)NCc1nnnn1-c1cccc(F)c1 the Potency was “inactive”.
With CCn1c(SCC(=O)Nc2ccc3c(c2)OCCO3)nnc1-c1ccncc1 the Potency was “inactive”.
In the case of CC1(C)CC(N2CCN(C(c3ccccc3)c3ccccc3)CC2)=CC(=[N+]2CCCCC2)C1, the Potency is reported as 2.59 µM (active).
With CCN(C(=O)Nc1cccc2ccccc12)c1ccccc1 the Potency was “inactive”.
For CCOc1cccc(=O)c2c(C)n(CC3CCCO3)c(C)c12 (centres undefined), the Potency was “inactive”.
With COc1ccc(NC(=O)N(C)C[C@@H]2OCc3cn(nn3)CCCC(=O)N([C@H](C)CO)C[C@H]2C)c(OC)c1 the Potency was “inactive”.
For Cc1nnc(SC(C)C(=O)c2c[nH]c3ccccc23)n1C1CC1 (centres undefined), the Potency was “inactive”.
In the case of CCCCc1ccc(S(=O)(=O)NC(=O)C2(C)CCN2C(=O)c2c(C)noc2C)cc1 (centres undefined), the Potency is reported as “inactive”.
In the case of CN(C)C(=O)c1cccc(-c2cnc3c(NC=O)cc(-c4ccc(F)cc4)cn23)c1, the Potency is reported as 23.1 µM (active).
For Cc1c(C(=O)Nc2ccccn2)oc2ccc(Br)cc12, the Potency was “inactive”.
With O=[N+]([O-])c1ccccc1/C=C/CN1CCCC(CO)C1 (centres undefined) the Potency was “inactive”.
In the case of O=C(Nc1ccc(O)cc1)c1ccc(NC(=O)c2ccco2)cc1, the Potency is reported as 13 µM (active).
For O=C(Nc1ccc(F)cc1)C(CCc1ccccc1)N1CCN(CC(=O)N2CCCC2)CC1 (centres undefined), the Potency was “inactive”.
In the case of COc1ccc(NC(=O)C2(C)Cc3c(-c4cccc(NC(C)=O)c4)ccnc3O2)cc1OC (centres undefined), the Potency is reported as 14.6 µM (active).
With Cc1ccc(C=O)c([B-](F)(F)F)c1 the Potency was “inactive”.
For CC1(C(=O)NS(=O)(=O)c2ccc(Cl)cc2)CCN1C(=O)CC1CCCC1 (centres undefined), the Potency was “inactive”.
For O=C(N/N=C/c1cccc(O)c1)c1cc2c(ccc3ccccc32)o1, the Potency was “inactive”.
With Cc1ccc(-c2nc3c(Cl)cc(C(F)(F)F)cn3c2Cc2cccc(Cl)c2)cc1 the Potency was “inactive”.
In the case of COc1ccc2c(c1)CCCO[C@]21O[C@H](CCO)C[C@H](O)[C@H]1O, the Potency is reported as “inactive”.
For CC1(C(=O)Nc2ccc3c(c2)OCCO3)CCN1C(=O)Cc1cc(F)ccc1F (centres undefined), the Potency was “inactive”.
With CN1CN(C)c2ccc([N+](=O)[O-])c3cccc1c23 the Potency was “inactive”.
With O=c1[nH]c2cccnc2n(CCNc2ncc(C(F)(F)F)cc2Cl)c1=O the Potency was “inactive”.
For O=C(CSc1ncn[nH]1)Nc1ccc(Br)cc1Br, the Potency was “inactive”.
With Cc1ccc(Cl)cc1NC(=S)N(CCN(C)C)Cc1cccs1 the Potency was “inactive”.
In the case of COc1ccc(C2=Nc3ccccc3NC(=O)C2N(C(=O)c2cc3ccccc3[nH]2)c2ccccc2)cc1 (centres undefined), the Potency is reported as “inactive”.
For O=S1(=O)CCN(C2CCCCCCCCCCC2)CC1, the Potency was “inactive”.
In the case of Cc1ccc(S(=O)(=O)N2CCN(c3ncnc4ccccc34)CC2)cc1, the Potency is reported as “inactive”.
With CC(C)[C@H](NC(=O)c1ccccc1F)C(=O)Nc1cccc(S(=O)(=O)N2CCOCC2)c1 the Potency was “inactive”.
In the case of Cc1[nH]c2ccccc2c1C(=O)CN1CC(C)CC(C)C1 (centres undefined), the Potency is reported as 18.4 µM (active).
In the case of COC(=O)c1ccc(CN2C(=O)C(Cc3ccccc3)ON=C2c2ncccc2C)o1 (centres undefined), the Potency is reported as “inactive”.
For COC(=O)C1C(=O)NCC1c1ccc(C)cc1 (centres undefined), the Potency was “inactive”.
In the case of NC(Cc1ccc(F)cc1)c1csc(Nc2nncc3ccccc23)n1 (centres undefined), the Potency is reported as 25.9 µM (active).
In the case of COc1ccc(Br)cc1/C=N/Nc1ccc(Cl)c(C(=O)O)c1, the Potency is reported as “inactive”.
For Cc1c(/C=N/N2C(=O)C3C4C=CC(C4)C3C2=O)c2ccccc2n1C (centres undefined), the Potency was “inactive”.
In the case of OC[C@@H]1CN(Cc2cccs2)C[C@H](n2cnc3c(Nc4ccccc4)ncnc32)O1, the Potency is reported as “inactive”.
For Cc1cc(C(=O)Nc2nnc(C3CC3)s2)c(C)s1, the Potency was “inactive”.
In the case of COc1ccc(-c2c(C#N)cnc(C)c2C)c(O)c1OC, the Potency is reported as “inactive”.
With CCCCCNC(=O)C1C(=O)Nc2ccccc2C(=O)N1C(C)(C)C (centres undefined) the Potency was “inactive”.
In the case of C=CCSC1=C(C#N)C(c2cc(Br)c(O)c(OC)c2)CC(=O)N1 (centres undefined), the Potency is reported as “inactive”.
For CC1CC(C)CN(CCOc2cccc3ccccc23)C1 (centres undefined), the Potency was “inactive”.
With Nc1c(C(=O)NCc2ccccc2)nnn1Cc1cccc(Cl)c1 the Potency was 14.6 µM (active).
With Cc1ccccc1Nc1nc(-c2cccnc2)cs1 the Potency was “inactive”.
With COc1ccc(C(C#N)=C2C=CC(=NO)c3ccccc32)cc1 the Potency was 0.517 µM (active).
For OCCN1CCN(c2ncnc3c2ncn3[C@H]2CN(Cc3ccco3)C[C@@H](CO)O2)CC1, the Potency was “inactive”.
In the case of Cc1nc(N=C(N)N)nc2c(C)cccc12, the Potency is reported as 32.6 µM (active).
For COc1ccccc1-c1n[nH]nc1C1=CC(=O)CC(C)(C)C1, the Potency was “inactive”.
For CCCCCCN1CCN(C2CN(Cc3cn(Cc4ccc(F)cc4)nn3)S(=O)(=O)C2)CC1 (centres undefined), the Potency was “inactive”.
For O=C(CC(O)(C(F)(F)F)C(F)(F)F)Nc1ccc(Cl)c(Cl)c1, the Potency was 11.6 µM (active).
In the case of C[C@@H]1CN([C@H](C)CO)C(=O)c2cc(-c3ccc(F)cc3)cnc2O[C@H]1CN(C)C(=O)c1ccc(F)cc1, the Potency is reported as “inactive”.
For CC1(C(=O)Nc2cccc3c2CCCC3)CCN1C(=O)C1(c2ccccc2)CC1 (centres undefined), the Potency was “inactive”.
In the case of Brc1ccc2c(c1)[C@H]1OCC[C@H]1[C@@H](c1cccs1)N2, the Potency is reported as 9.2 µM (active).
For CC1CN(C(=O)c2cccc(NS(=O)(=O)c3ccc(Br)cc3)c2)CC(C)O1 (centres undefined), the Potency was “inactive”.
For CCCc1nc2ccccc2n1C(C)C(=O)NC(C)(C)C (centres undefined), the Potency was “inactive”.
In the case of O=C(/C=C/NNC(=O)c1cccc(Br)c1)c1ccccc1, the Potency is reported as “inactive”.
In the case of Oc1ccccc1C=NC1CCCCC1N=Cc1ccccc1O (centres undefined), the Potency is reported as “inactive”.
In the case of CCc1ccc(C(CNc2nc(C(F)(F)F)nc3ccccc23)N(C)C)cc1 (centres undefined), the Potency is reported as 20.6 µM (active).
With CCCC(=O)N1CCC1(C)C(=O)NCc1ccc(SC)cc1 (centres undefined) the Potency was “inactive”.
With Cc1ccc(S(=O)(=O)/N=C2\C=C(NS(=O)(=O)c3ccc(C)cc3)C(=O)c3ccccc32)cc1 the Potency was “inactive”.
With CCOc1cc(NC(=O)c2ccccc2C(=O)O)c(OCC)cc1NC(=O)c1ccccc1F the Potency was “inactive”.
With Brc1ccc2ncnc(NCc3cccnc3)c2c1 the Potency was “inactive”.
In the case of COc1ccc(OC)c(NC(=O)C2(C)CCN2C(=O)Cc2ccccc2)c1 (centres undefined), the Potency is reported as “inactive”.
With COC(=O)[C@]12CCCCC=C1N(Cc1ccccc1)C(=O)[C@H](CC(=O)NCc1ccc(C)o1)C2 the Potency was “inactive”.
For O=C(CN1CCCCC1)N1c2ccccc2Sc2ccc(C(F)(F)F)cc21, the Potency was “inactive”.
For Cc1ccc(Cc2c(-c3ccc(C)cc3)nc3c4ccccc4ccn23)cc1, the Potency was “inactive”.
With CCN(CC)CCCSc1nc2ccccc2s1 the Potency was “inactive”.
In the case of COc1ccc(C(CNC(=O)CSc2ccccc2)N2CCOCC2)cc1 (centres undefined), the Potency is reported as “inactive”.
With COc1cc(C(=O)OCCCN2CCOCC2)cc(OC)c1OC the Potency was “inactive”.
With CCC(=O)Nc1ccc2nc(C)n(Cc3ccccc3Cl)c(=O)c2c1 the Potency was “inactive”.
In the case of Cc1ccsc1C(=O)OCC(=O)c1cc(C)n(CC2CCCO2)c1C (centres undefined), the Potency is reported as “inactive”.
With Cc1cccc(C)c1NC(=O)C(c1cccc2ccccc12)n1c(=O)c(-c2ccco2)nc2ccccc21 (centres undefined) the Potency was “inactive”.
With COCCNc1nc(Nc2ccccc2Cl)c2sc(-c3ccccc3)cc2n1 the Potency was “inactive”.
Potency is read from the fitted curve at half-maximal effect.
